From PubChem BioAssay (NCATS)
Results filed as inconclusive are left out. Entries that show only a call come without a potency. Activity calls are given as the source filed them. The call rests on the fitted dose curve; in most records, active means well fitted curve in the direction sought with a large enough effect; inconclusive means small, poorly fitted or top-dose-only effect, or another doubt; inactive means no such curve, though single readings can be large; an effect the other way counts as inactive or inconclusive.

Columns and labels:
[1] = target: Glutathione peroxidase 1 (Homo sapiens) (UniProt P07203); test: Primary qHTS Assay for Inhibitors of Recombinant Selenoprotein Glutathione Peroxidase 1 (GPX1) (AID 1845191); further: nearly all actives have a fitted effect of over 65% in size; further: potency means the concentration at half of the fitted maximal effect
Summary of the method: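 GPX1 10 nM, GR 100 nM, GSH 1 mM, NADPH 0.5 mM, CHP 0.5 mM (final). 30-min cpd preincubation, RT. Ex340/Em450 read t=0, t=15 min.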

[2] = target: Phospholipid hydroperoxide glutathione peroxidase GPX4 (Homo sapiens) (UniProt P36969); test: Primary qHTS Assay for Inhibitors of Recombinant Selenoprotein Glutathione Peroxidase 4 (GPX4) (AID 1845192); further: nearly all actives have a fitted effect of over 65% in size; further: potency means the concentration at half of the fitted maximal effect
Summary of the method: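 qHTS, GR-coupled: GPX4 200 nM + cpd 30 min RT → GSH 1 mM, NADPH 0.5 mM, GR 100 nM → CHP 0.5 mM start; fluor 340/450 at t0 and t15 min; no-enzyme wells as control.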

[3] = target: Luciferin 4-monooxygenase (Photinus pyralis) (UniProt P08659); test: Primary firefly luciferase (FLuc) qHTS assay for identification of artifact compounds. (AID 1845220); further: nearly all actives have a fitted effect of over 60% in size
Summary of the method: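 In this counter-screen for luciferase artifacts, test compounds met substrate (10 uM each luciferin and ATP) before 10 nM enzyme started the reaction. Light output was measured 5 min later.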

[4] = Primary fluorescence-based thiol-reactive (MSTI) qHTS assay for identification of artifact compounds. (AID 1845221);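 further: series mostly up to about 54 µM; thiol-reactive compounds lower the probe fluorescence signal; nearly all actives have a fitted effect of over 65% in size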
Summary of the method: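 qHTS titration of compound; 4 uM MSTI, PBS pH 7.4, 2% DMSO; 1 h RT, dark; fluorescence 525/598 nm; normalized to Acetyl-MSTI and MSTI; 4-parameter Hill fit.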

[5] = test system: Nanoluciferase (engineered Oplophorus gracilirostris luciferase); test: Primary Nanoluciferase (NLuc) qHTS assay for identification of artifact compounds. (AID 1845222); further: potency means the concentration at half of the fitted maximal effect
Summary of the method: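 Using secreted nanoluciferase in S16 culture medium (0.22 um filtered, 1:55 dilution), compounds were preincubated 15 min at RT. Signal was generated with Nano-Glo reagent (1:100) over 5 min.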

[6] = Primary redox qHTS assay for identification of artifact compounds. (AID 1845223)
Summary of the method: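 Redox-cycling detection via DTT (250 uM final) oxidation coupled to Amplex Red (25 uM)/HRP (250 mU/mL) in HBSS. 15 min preincubation plus 30 min after DTT, room temperature. Ex/Em 525/598 nm; 4-parameter Hill fit against DMSO and 10 uM DA3003.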

Chain of Glutathione peroxidase 1 (Homo sapiens) (P07203 whole entry, looked up): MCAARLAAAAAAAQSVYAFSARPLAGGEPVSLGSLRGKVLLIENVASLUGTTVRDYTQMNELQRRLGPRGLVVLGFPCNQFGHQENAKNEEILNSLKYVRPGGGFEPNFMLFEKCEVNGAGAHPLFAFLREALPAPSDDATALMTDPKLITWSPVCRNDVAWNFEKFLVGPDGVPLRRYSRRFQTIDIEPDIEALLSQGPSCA
Chain of Phospholipid hydroperoxide glutathione peroxidase GPX4 (Homo sapiens) (P36969 whole entry, looked up): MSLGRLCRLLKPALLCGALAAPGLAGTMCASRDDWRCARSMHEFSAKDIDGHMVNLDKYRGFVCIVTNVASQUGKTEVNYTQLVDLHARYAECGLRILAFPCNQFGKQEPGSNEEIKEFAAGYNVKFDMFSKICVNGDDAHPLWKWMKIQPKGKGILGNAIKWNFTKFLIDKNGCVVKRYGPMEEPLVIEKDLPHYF

C#CC(C)(CC)OC(=O)c1ccccc1C(=O)O (stereo not drawn)
Potency [1]: inactive | Potency [2]: inactive

CC1(C)O[C@@H]2C[C@H]3[C@@H]4CCC5=CC(=O)C=C[C@]5(C)[C@@]4(F)[C@@H](O)C[C@]3(C)[C@]2(C(=O)CO)O1
Potency [1]: inactive | Potency [2]: inactive

O=C(O)c1ccccc1S
Potency [1]: inactive | Potency [2]: inactive

CC(C)(C)CC(=O)OCC(=O)[C@@]1(O)CC[C@H]2[C@@H]3CCC4=CC(=O)C=C[C@]4(C)[C@H]3[C@@H](O)C[C@@]21C
Potency [1]: inactive | Potency [2]: inactive

CN(C)CCN(Cc1ccsc1)c1ccccn1
Potency [1]: inactive | Potency [2]: inactive

CC(C)C(=O)Nc1cccc(C2CN3CCSC3=N2)c1 (stereo not drawn)
Potency [1]: inactive | Potency [2]: inactive

CCCCC(=O)OCC(=O)[C@H]1[C@H](C)C[C@H]2[C@@H]3C[C@H](F)C4=CC(=O)C=C[C@]4(C)[C@@]3(F)[C@@H](O)C[C@@]21C
Potency [1]: inactive | Potency [2]: inactive

CCCCCC[C@@H](CCC)C(=O)O
Potency [1]: inactive | Potency [2]: inactive

CN1C(=O)CC(C)(c2ccccc2)C1=O (stereo not drawn)
Potency [1]: inactive | Potency [2]: inactive

CC(C)(Oc1ccc(Cl)cc1)C(=O)OCCCOC(=O)C(C)(C)Oc1ccc(Cl)cc1
Potency [1]: inactive | Potency [2]: inactive

CN1CCC(=C2c3ccccc3CCc3cccnc32)CC1
Potency [1]: inactive | Potency [2]: inactive

CC(=O)OCC[N+](C)(C)C
Potency [1]: inactive | Potency [2]: inactive

CC(=O)N(CC(O)CO)c1c(I)c(C(=O)NCCO)c(I)c(C(=O)NCC(O)CO)c1I (stereo not drawn)
Potency [1]: inactive | Potency [2]: inactive

CCOC(=O)OCC/C(SC(=O)OCC)=C(\C)N(C=O)Cc1cnc(C)nc1N
Potency [1]: inactive | Potency [2]: inactive

CCCCC(CC)CNC(=O)CC(C)OC(=O)CCC(=O)O (stereo not drawn)
Potency [1]: inactive | Potency [2]: inactive

Oc1ccccc1
Potency [1]: inactive | Potency [2]: inactive

CCOC(=O)O[C@]1(C(=O)OCCl)CC[C@H]2[C@@H]3CCC4=CC(=O)C=C[C@]4(C)[C@H]3[C@@H](O)C[C@@]21C
Potency [1]: inactive | Potency [2]: inactive

CC(C)NCCCC1(C(N)=O)c2ccccc2-c2ccccc21
Potency [1]: inactive | Potency [2]: inactive

CCCCCC(=O)O[C@]1(C(C)=O)CC[C@H]2[C@@H]3CCC4=CC(=O)CC[C@]4(C)[C@H]3CC[C@@]21C
Potency [1]: inactive | Potency [2]: inactive

CC1CCCCN1CCCOC(=O)c1ccc(OC2CCCCC2)cc1 (stereo not drawn)
Potency [1]: inactive | Potency [2]: inactive

[O-][n+]1cccc(/C(Cl)=N/OC[C@@H](O)CN2CCCCC2)c1
Potency [1]: inactive | Potency [2]: inactive

Cc1ccc(C(C)OC(=O)C2(C)CCC(C(=O)O)C2(C)C)cc1 (stereo not drawn)
Potency [1]: inactive | Potency [2]: inactive

NS(=O)(=O)c1ccc(N2CCCCS2(=O)=O)cc1
Potency [1]: inactive | Potency [2]: inactive

O=c1[nH]c(=O)n([C@H]2O[C@H](CO)[C@@H](O)[C@@H]2O)cc1/C=C\Br
Potency [1]: inactive | Potency [2]: inactive

Cc1ccc2c(Cl)cc(Cl)c(O)c2n1
Potency [1]: inactive | Potency [2]: inactive

O=C(Oc1ccccc1)c1ccccc1O
Potency [1]: inactive | Potency [2]: inactive

Cc1ccccc1C(=O)N1CC/C(=N\OS(=O)(=O)O)c2ccc(Cl)cc21
Potency [1]: inactive | Potency [2]: inactive | Potency [3]: inactive | Potency [4]: inactive | Potency [5]: 26.9 µM (active) | outcome [6]: inactive

C=CC[N+]1([C@H]2C[C@H]3[C@@H]4CC[C@H]5C[C@H](OC(C)=O)[C@@H](N6CCCCC6)C[C@]5(C)[C@H]4CC[C@]3(C)[C@H]2OC(=O)CC)CCCCC1
Potency [1]: inactive | Potency [2]: inactive | Potency [3]: inactive | Potency [4]: inactive

CCOC(=O)c1ccc(OCCN2C[C@H](O)[C@@H](O)[C@H](O)[C@H]2CO)cc1
Potency [1]: inactive | Potency [2]: inactive | Potency [3]: inactive | Potency [4]: inactive | outcome [6]: inactive

CO/N=C(/C(=O)N[C@@H]1C(=O)N2C(C(=O)[O-])=C(C[n+]3ccn4ncccc43)CS[C@H]12)c1nsc(N)n1
Potency [1]: 20.2 µM (active) | Potency [2]: 17.8 µM (active)

O=C(O)C(=O)Nc1cccc(-c2nn[nH]n2)c1
Potency [1]: inactive | Potency [2]: inactive

NS(=O)(=O)c1cc2c(cc1Cl)CN(C1CCCCC1)C2=O
Potency [1]: inactive | Potency [2]: inactive

CN1CCC(N(Cc2cccs2)c2ccccc2)CC1
Potency [1]: inactive | Potency [2]: inactive | Potency [3]: inactive | Potency [4]: inactive | Potency [5]: inactive | outcome [6]: inactive

CN(C)CCCOC1(Cc2ccccc2)CCCCCC1
Potency [1]: inactive | Potency [2]: inactive

O=C(CCC1CCN(Cc2ccccc2)CC1)c1ccc2c(c1)NCCCC2
Potency [1]: inactive | Potency [2]: inactive | Potency [3]: inactive | Potency [4]: inactive | Potency [5]: inactive | outcome [6]: inactive

CC(=O)Nc1ccn(C2COC(COC(=O)c3ccccc3)O2)c(=O)n1 (stereo not drawn)
Potency [1]: inactive | Potency [2]: inactive | Potency [3]: inactive | Potency [4]: inactive | outcome [6]: inactive

CO[C@]1(NC(=O)CSC(F)F)C(=O)N2C(C(=O)O)=C(CSc3nnnn3CCO)CO[C@H]21
Potency [1]: inactive | Potency [2]: inactive | Potency [3]: inactive | Potency [4]: inactive | Potency [5]: inactive | outcome [6]: inactive
